# Data from the supplement of paper PMC8728848.
# Many of the other results were omitted from the sample, so the strongest signals are more common in it than they were.
# How the values were obtained:
# Assay in all cases: glycan array binding signal (z-score within array); higher = stronger binding
# Settings in all cases: glycan notation: IUPAC condensed, linker removed
# [1] = target: Fuc(a1-2)Gal(b1-3)[Fuc(a1-4)]GlcNAc(b1-3)[Gal(b1-4)GlcNAc(b1-6)]Gal(b1-4)Glc
# Outline: (§1)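 Arrays were curated from the Consortium for Functional Glycomics database, 3228 in total, and kept only where the protein sequence was available. Binding is expressed as a within-array Z-score. This score was averaged across arrays of the same protein sequence at different concentrations or buffers and across linkers, and negative values can be read as non-binding.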
# Fuc(a1-2)Gal(b1-4)Glc = target: Fuc(a1-2)Gal(b1-4)Glc
# Outline: as §1
# [2] = target: Fuc(a1-2)Gal(b1-4)[Fuc(a1-3)]GlcNAc(b1-3)GalNAc
# Outline: as §1
# [3] = target: Fuc(a1-2)[Gal(a1-4)]Gal(b1-4)GlcNAc
# Outline: as §1
# [4] = target: Fuc(a1-2)[GalNAc(a1-3)]Gal
# Outline: as §1
# [5] = target: Fuc(a1-3)[Gal(b1-4)]GlcNAc(b1-6)GalNAc
# Outline: as §1
# [6] = target: Fuc(a1-3)[GalNAc(b1-4)]GlcNAc
# Outline: as §1
# [7] = target: Gal(a1-3)Fuc(a1-2)Gal(b1-4)GlcNAc(b1-3)[Gal(a1-3)Fuc(a1-2)Gal(b1-4)GlcNAc(b1-6)]GalNAc
# Outline: as §1
# [8] = target: Gal(a1-3)Gal(b1-3)GlcNAc(b1-2)Man(a1-3)[Gal(a1-3)Gal(b1-3)GlcNAc(b1-2)Man(a1-6)]Man(b1-4)GlcNAc(b1-4)GlcNAc
# Outline: as §1
# [9] = target: Gal(a1-3)Gal(b1-4)[Fuc(a1-3)]GlcNAc(b1-2)Man(a1-3)[Gal(a1-3)Gal(b1-4)[Fuc(a1-3)]GlcNAc(b1-2)Man(a1-6)]Man(b1-4)GlcNAc(b1-4)GlcNAc
# Outline: as §1
# Gal(a1-4)Gal(b1-4)Glc = target: Gal(a1-4)Gal(b1-4)Glc
# Outline: as §1
# [10] = target: Gal(b1-3)GlcNAc(b1-6)Gal(b1-4)GlcNAc
# Outline: as §1
# [11] = target: Gal(b1-3)[Fuc(a1-4)]GlcNAc(b1-2)Man(a1-3)[Gal(b1-3)[Fuc(a1-4)]GlcNAc(b1-2)Man(a1-6)]Man(b1-4)GlcNAc(b1-4)GlcNAc
# Outline: as §1
# [12] = target: Gal(b1-4)GlcNAc(b1-2)Man(a1-3)Man(b1-4)GlcNAc(b1-4)GlcNAc
# Outline: as §1
# [13] = target: Gal(b1-4)GlcNAc(b1-2)Man(a1-3)[Gal(b1-4)GlcNAc(b1-2)Man(a1-6)]Man(b1-4)GlcNAc(b1-4)[Fuc(a1-6)]GlcNAc
# Outline: as §1
# [14] = target: Gal(b1-4)GlcNAc(b1-2)Man(a1-6)Man(b1-4)GlcNAc(b1-4)GlcNAc
# Outline: as §1
# [15] = target: Gal(b1-4)GlcNAc(b1-3)[Gal(b1-4)GlcNAc(b1-6)]GalNAc
# Outline: as §1
# [16] = target: Gal(b1-4)GlcNAc(b1-6)[Gal(b1-3)]GalNAc
# Outline: as §1
# Gal3S(b1-4)GlcNAc = target: Gal3S(b1-4)GlcNAc
# Outline: as §1
# [17] = target: Gal3S(b1-4)[Fuc(a1-3)]Glc
# Outline: as §1
# Gal3S4S(b1-4)GlcNAc = target: Gal3S4S(b1-4)GlcNAc
# Outline: as §1
# Gal3S6S(b1-4)GlcNAc = target: Gal3S6S(b1-4)GlcNAc
# Outline: as §1
# GalNAc(b1-3)Gal = target: GalNAc(b1-3)Gal
# Outline: as §1
# Glc(b1-4)Glc = target: Glc(b1-4)Glc
# Outline: as §1
# [18] = target: GlcNAc(a1-4)Gal(b1-4)GlcNAc(b1-3)Gal(b1-4)GlcNAc
# Outline: as §1
# [19] = target: GlcNAc(a1-4)Gal(b1-4)GlcNAc(b1-3)Gal(b1-4)[Fuc(a1-3)]GlcNAc(b1-3)Gal(b1-4)[Fuc(a1-3)]GlcNAc
# Outline: as §1
# [20] = target: GlcNAc(a1-6)Gal(b1-4)GlcNAc
# Outline: as §1
# [21] = target: GlcNAc(b1-6)Gal(b1-4)GlcNAc
# Outline: as §1
# Kdn(a2-3)Gal(b1-3)GalNAc = target: Kdn(a2-3)Gal(b1-3)GalNAc
# Outline: as §1
# [22] = target: Man(a1-2)Man(a1-3)[Man(a1-2)Man(a1-6)]Man
# Outline: as §1
# [23] = target: Man(a1-2)Man(a1-3)[Man(a1-2)Man(a1-6)]Man(a1-6)[Man(a1-2)Man(a1-2)Man(a1-3)]Man
# Outline: as §1
# [24] = target: Man(a1-2)Man(a1-3)[Man(a1-2)Man(a1-6)]Man(a1-6)[Man(a1-2)Man(a1-2)Man(a1-3)]Man(b1-4)GlcNAc(b1-4)GlcNAc
# Outline: as §1
# [25] = target: Man(a1-2)Man(a1-6)[Man(a1-3)]Man(a1-6)[Man(a1-2)Man(a1-2)Man(a1-3)]Man(b1-4)GlcNAc(b1-4)GlcNAc
# Outline: as §1
# [26] = target: Neu5Ac(a2-3)Gal(b1-3)[Neu5Ac(a2-6)]GalNAc
# Outline: as §1
# [27] = target: Neu5Ac(a2-3)Gal(b1-4)GlcNAc(b1-6)[Neu5Ac(a2-3)Gal(b1-3)]GalNAc
# Outline: as §1
# Neu5Ac(a2-6)Gal(b1-4)Glc = target: Neu5Ac(a2-6)Gal(b1-4)Glc
# Outline: as §1
# [28] = target: Neu5Ac(a2-6)Gal(b1-4)GlcNAc(b1-2)Man(a1-3)[Man(a1-6)]Man(b1-4)GlcNAc(b1-4)GlcNAc
# Outline: as §1
binder,measurement,setting,value
"Eosinophil cationic protein (ECP) (Homo sapiens), P12724 (protein) MVPKLFTSQICLLLLLGLMGVEGSLHARPPQFTRAQWFAIQHISLNPPRCTIAMRAINNYRWRCKNQNTFLRTTFANVVNVCGNQSIRCPHNRTLNNCHRSRFRVPLLHCDLINPGAQNISNCTYADRPGRRFYVVACDNRDPRDSPRYPVVPVHLDTTI",glycan array binding signal (z-score),[1],-0.315
same,glycan array binding signal (z-score),Fuc(a1-2)Gal(b1-4)Glc,-0.348
same,glycan array binding signal (z-score),[2],2.14
same,glycan array binding signal (z-score),[3],-0.421
same,glycan array binding signal (z-score),[4],-0.298
same,glycan array binding signal (z-score),[5],2.25
same,glycan array binding signal (z-score),[6],-0.183
same,glycan array binding signal (z-score),[7],0.494
same,glycan array binding signal (z-score),[8],1.32
same,glycan array binding signal (z-score),[9],2.23
same,glycan array binding signal (z-score),Gal(a1-4)Gal(b1-4)Glc,-0.102
same,glycan array binding signal (z-score),[10],-0.17
same,glycan array binding signal (z-score),[11],0.007
same,glycan array binding signal (z-score),[12],-0.103
same,glycan array binding signal (z-score),[13],0.16
same,glycan array binding signal (z-score),[14],-0.08
same,glycan array binding signal (z-score),[15],-0.091
same,glycan array binding signal (z-score),[16],-0.081
same,glycan array binding signal (z-score),Gal3S(b1-4)GlcNAc,0.818
same,glycan array binding signal (z-score),[17],2.4
same,glycan array binding signal (z-score),Gal3S4S(b1-4)GlcNAc,-0.557
same,glycan array binding signal (z-score),Gal3S6S(b1-4)GlcNAc,2.7
same,glycan array binding signal (z-score),GalNAc(b1-3)Gal,-0.382
same,glycan array binding signal (z-score),Glc(b1-4)Glc,0.024
same,glycan array binding signal (z-score),[18],8.33
same,glycan array binding signal (z-score),[19],4.18
same,glycan array binding signal (z-score),[20],3.15
same,glycan array binding signal (z-score),[21],0.126
same,glycan array binding signal (z-score),Kdn(a2-3)Gal(b1-3)GalNAc,0.204
same,glycan array binding signal (z-score),[22],-0.495
same,glycan array binding signal (z-score),[23],-0.174
same,glycan array binding signal (z-score),[24],-0.101
same,glycan array binding signal (z-score),[25],0.498
same,glycan array binding signal (z-score),[26],-0.097
same,glycan array binding signal (z-score),[27],-0.004
same,glycan array binding signal (z-score),Neu5Ac(a2-6)Gal(b1-4)Glc,0.151
same,glycan array binding signal (z-score),[28],-0.018
